From the supplement of paper PMC10849652
Targets with a hit are over-represented here; the source holds about 8,800 in all. About 0.5% of all pairs of compound and target were hits.

What was measured:
Test in all cases: log2 fold change, soluble protein after heating vs DMSO (PISA); higher = thermal stabilisation; K562 lysate, 10 uM; active = over 0.2 and 3.5 SD of the protein, either way, in both replicates (recomputed)
ibrutinib = compound: C=CC(=O)N1CCC[C@@H](n2nc(-c3ccc(Oc4ccccc4)cc3)c3c(N)ncnc32)C1 [ibrutinib]
Summary of the method: (§1)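 Dounce homogenisation of K562 pellets in PBS pH 7.4 with 1 mM MgCl2 produced a crude extract, used at 1 mg/mL protein. Exposure to 10 μM compound lasted 30 min, and aliquots were then heated for 3 min across 48°C-58°C, pooled and brought to 0.5% NP-40 at 4°C. The supernatant after 21,000xg for 90 min was quantified by TMTpro 16plex LC-MS/MS with channel sums equalised. Duplicate values are given as log-two fold change in thermal stability relative to solvent controls.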

[1] = compound: CC(=O)c1cnc2ccc(-c3cc(Cl)c(O)c(Cl)c3)nc2c1N[C@H]1CC[C@H](CN(C)C)CC1
Summary of the method: as §1

ralimetinib = compound: CC(C)(C)Cn1c(N)nc2ccc(-c3[nH]c(C(C)(C)C)nc3-c3ccc(F)cc3)nc21 [ralimetinib]
Summary of the method: as §1

[2] = compound: CC(C)(O)CC(=O)NCCn1ccc2ncnc(Nc3ccc(Oc4cccc(C(F)(F)F)c4)c(Cl)c3)c21
Summary of the method: as §1

[3] = compound: CC(C)C1=C2N=C(C=C(N2N=C1)NCC3=CC=CC=C3)NCCCCCCN
Summary of the method: as §1

[4] = compound: CC1=C(C(CC(=O)N1)C2=CC=C(C=C2)C(F)(F)F)C(=O)NC3=C(C=C4C(=C3)C=NN4)F
Summary of the method: as §1

[5] = compound: CC1=C(C2=C(C=C1)C(=O)C3=CC=CC=C3N2CCCN)C
Summary of the method: as §1

[6] = compound: CC1=C(C=C(C=C1)NC(=O)C2=CC(=CC=C2)C(C)(C)C#N)NC3=CC4=C(C=C3)N=CN(C4=O)C
Summary of the method: as §1

[7] = compound: CC1=C(C=C(C=C1)NC(=O)C2=CC(=CC=C2)N(C)C)NC(=O)C3=CC=C(C=C3)O
Summary of the method: as §1

[8] = compound: CC1=CC=C(C=C1)SC2=C3C=C(SC3=CN=C2)C(=O)N
Summary of the method: as §1

[9] = compound: CCCS(=O)(=O)Nc1ccc(F)c(C(=O)c2c[nH]c3ncc(Cl)cc23)c1F
Summary of the method: as §1

barasertib = compound: CCN(CCCOc1ccc2c(Nc3cc(CC(=O)Nc4cccc(F)c4)[nH]n3)ncnc2c1)CCOP(=O)(O)O [barasertib]
Summary of the method: as §1

[10] = compound: CC[C@@H]1C(=O)N(C)c2cnc(Nc3ccc(C(=O)NC4CCN(C)CC4)cc3OC)nc2N1C1CCCC1
Summary of the method: as §1

volasertib = compound: CC[C@@H]1C(=O)N(C)c2cnc(Nc3ccc(C(=O)N[C@H]4CC[C@H](N5CCN(CC6CC6)CC5)CC4)cc3OC)nc2N1C(C)C [volasertib]
Summary of the method: as §1

[11] = compound: CCn1c(C(=O)N(C2CC2)C2CC2)cc2c3c(ncn3C)c(Nc3cc(C)n(C)n3)nc21
Summary of the method: as §1

[12] = compound: CCn1cc(-c2ccnc3[nH]c(-c4cccc(CN(C)C)c4)cc23)c(-c2ccc(NC(=O)N(C)C)cc2)n1
Summary of the method: as §1

[13] = compound: CN1CCC(CNc2ccc3ncc(-c4cccc(OC(F)(F)F)c4)n3n2)CC1
Summary of the method: as §1

saracatinib = compound: CN1CCN(CCOc2cc(OC3CCOCC3)c3c(Nc4c(Cl)ccc5c4OCO5)ncnc3c2)CC1 [saracatinib]
Summary of the method: as §1

sotrastaurin = compound: CN1CCN(c2nc(C3=C(c4c[nH]c5ccccc45)C(=O)NC3=O)c3ccccc3n2)CC1 [sotrastaurin]
Summary of the method: as §1

vemurafenib = compound: CCCS(=O)(=O)Nc1ccc(F)c(C(=O)c2c[nH]c3ncc(-c4ccc(Cl)cc4)cc23)c1F [vemurafenib]
Summary of the method: as §1

Measured: log2 fold change

EHHADH (UniProt Q08426)
Chain of UniProt Q08426 (Q08426 whole entry, looked up): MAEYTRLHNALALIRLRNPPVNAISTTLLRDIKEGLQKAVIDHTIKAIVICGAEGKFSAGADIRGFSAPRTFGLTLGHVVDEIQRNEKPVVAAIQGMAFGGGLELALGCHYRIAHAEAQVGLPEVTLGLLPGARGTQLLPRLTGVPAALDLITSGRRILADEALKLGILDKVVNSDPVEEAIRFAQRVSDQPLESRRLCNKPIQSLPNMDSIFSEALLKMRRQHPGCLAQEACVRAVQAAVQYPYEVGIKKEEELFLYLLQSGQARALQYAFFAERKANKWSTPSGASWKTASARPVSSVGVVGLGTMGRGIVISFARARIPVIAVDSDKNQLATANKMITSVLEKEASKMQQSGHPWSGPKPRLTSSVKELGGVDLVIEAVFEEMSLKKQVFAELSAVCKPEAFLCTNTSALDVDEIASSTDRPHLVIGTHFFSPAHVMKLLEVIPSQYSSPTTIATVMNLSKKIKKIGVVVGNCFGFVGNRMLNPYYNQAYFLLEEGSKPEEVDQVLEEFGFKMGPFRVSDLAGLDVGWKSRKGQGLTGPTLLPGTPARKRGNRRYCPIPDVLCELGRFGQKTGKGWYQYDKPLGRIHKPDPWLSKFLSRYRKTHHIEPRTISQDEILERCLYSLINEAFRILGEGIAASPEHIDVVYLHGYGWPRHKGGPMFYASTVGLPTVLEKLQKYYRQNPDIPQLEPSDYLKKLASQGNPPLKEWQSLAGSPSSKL
inactive: ibrutinib 0.059 | [1] -0.023 | ralimetinib 0.021 | [2] -0.084 | [3] -0.016 | [4] -0.003 | [5] 0.128 | [6] -0.027 | [7] 0.031 | [8] 0.008 | [9] 0.082 | barasertib -0.066 | [10] 0.117 | volasertib -0.108 | [11] -0.037 | [12] 0.055 | [13] -0.037 | saracatinib 0.091 | sotrastaurin -0.044

EPS8L2 (UniProt Q9H6S3)
Chain of UniProt Q9H6S3 (Q9H6S3 whole entry, looked up): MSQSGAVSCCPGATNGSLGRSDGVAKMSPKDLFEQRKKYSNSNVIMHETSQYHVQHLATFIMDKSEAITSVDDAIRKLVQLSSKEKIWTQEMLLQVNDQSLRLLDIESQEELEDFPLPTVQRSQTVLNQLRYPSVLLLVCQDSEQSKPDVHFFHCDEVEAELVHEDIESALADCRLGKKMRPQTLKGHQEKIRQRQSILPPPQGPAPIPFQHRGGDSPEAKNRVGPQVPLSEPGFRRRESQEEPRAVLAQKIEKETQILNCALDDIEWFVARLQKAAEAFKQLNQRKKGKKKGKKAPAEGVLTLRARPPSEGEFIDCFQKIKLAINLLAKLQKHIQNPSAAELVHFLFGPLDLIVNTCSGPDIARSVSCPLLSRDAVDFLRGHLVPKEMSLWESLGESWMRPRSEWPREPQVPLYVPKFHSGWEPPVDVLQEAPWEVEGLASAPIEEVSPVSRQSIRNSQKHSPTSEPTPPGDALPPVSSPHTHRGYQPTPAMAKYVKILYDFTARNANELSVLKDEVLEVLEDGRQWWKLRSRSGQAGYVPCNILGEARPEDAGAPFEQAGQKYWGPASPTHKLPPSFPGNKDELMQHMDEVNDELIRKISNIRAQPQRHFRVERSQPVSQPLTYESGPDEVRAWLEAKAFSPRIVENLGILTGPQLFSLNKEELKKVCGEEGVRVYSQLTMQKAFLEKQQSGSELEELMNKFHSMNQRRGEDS
inactive: ibrutinib -0.041 | [1] -0.026 | ralimetinib -0.028 | [2] -0.021 | [3] 0.002 | [4] 0.031 | [5] -0.002 | [6] -0.054 | [7] -0.084 | [8] 0.015 | [9] 0 | barasertib -0.049 | [10] 0.022 | volasertib 0.023 | [11] -0.034 | [12] -0.196 | [13] 0.056 | saracatinib 0.045 | sotrastaurin -0.049

FAM118B (UniProt Q9BPY3)
Chain of UniProt Q9BPY3 (Q9BPY3 whole entry, looked up): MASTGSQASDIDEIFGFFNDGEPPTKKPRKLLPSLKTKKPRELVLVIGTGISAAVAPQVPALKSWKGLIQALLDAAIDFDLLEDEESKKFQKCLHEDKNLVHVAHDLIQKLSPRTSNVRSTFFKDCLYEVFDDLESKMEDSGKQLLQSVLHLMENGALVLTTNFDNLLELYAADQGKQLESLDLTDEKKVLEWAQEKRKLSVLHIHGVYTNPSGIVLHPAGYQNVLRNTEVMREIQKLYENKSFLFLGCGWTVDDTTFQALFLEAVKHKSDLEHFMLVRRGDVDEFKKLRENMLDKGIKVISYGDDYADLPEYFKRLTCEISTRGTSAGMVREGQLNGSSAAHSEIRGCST
inactive: ibrutinib 0.066 | [1] -0.016 | ralimetinib 0.015 | [2] -0.019 | [3] 0.023 | [4] -0.01 | [5] 0.012 | [6] -0.012 | [7] 0.03 | [8] 0.008 | vemurafenib -0.06 | [9] 0.03 | barasertib 0.004 | [10] -0.014 | volasertib 0.001 | [11] 0.022 | [12] -0.03 | [13] -0.027 | saracatinib 0.004 | sotrastaurin 0.048

EIF2D (UniProt P41214)
Chain of UniProt P41214 (P41214 whole entry, looked up): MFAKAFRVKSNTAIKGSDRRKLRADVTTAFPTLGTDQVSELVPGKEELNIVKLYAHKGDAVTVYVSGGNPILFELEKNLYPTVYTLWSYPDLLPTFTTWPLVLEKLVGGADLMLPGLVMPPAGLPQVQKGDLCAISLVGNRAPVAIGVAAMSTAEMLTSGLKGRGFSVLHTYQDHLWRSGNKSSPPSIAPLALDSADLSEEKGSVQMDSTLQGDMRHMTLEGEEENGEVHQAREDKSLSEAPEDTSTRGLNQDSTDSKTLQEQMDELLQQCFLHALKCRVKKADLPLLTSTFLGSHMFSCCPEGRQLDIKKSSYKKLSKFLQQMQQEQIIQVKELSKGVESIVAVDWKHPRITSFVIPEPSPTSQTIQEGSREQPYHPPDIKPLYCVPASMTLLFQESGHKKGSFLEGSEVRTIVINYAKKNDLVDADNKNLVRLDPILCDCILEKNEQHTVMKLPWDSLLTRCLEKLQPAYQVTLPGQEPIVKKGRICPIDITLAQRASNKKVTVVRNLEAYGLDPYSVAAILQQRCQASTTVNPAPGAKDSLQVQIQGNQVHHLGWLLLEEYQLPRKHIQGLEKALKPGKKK
inactive: ibrutinib 0.011 | [1] -0.017 | ralimetinib 0.018 | [2] 0.026 | [3] 0.03 | [4] -0.005 | [5] -0.03 | [6] -0.004 | [7] 0.016 | [8] 0.01 | vemurafenib 0.041 | [9] 0.024 | barasertib 0.017 | [10] -0.074 | volasertib -0.052 | [11] 0.001 | [12] -0.02 | [13] -0.071 | saracatinib -0.002 | sotrastaurin 0.026

EAPP (UniProt Q56P03)
Chain of UniProt Q56P03 (Q56P03 whole entry, looked up): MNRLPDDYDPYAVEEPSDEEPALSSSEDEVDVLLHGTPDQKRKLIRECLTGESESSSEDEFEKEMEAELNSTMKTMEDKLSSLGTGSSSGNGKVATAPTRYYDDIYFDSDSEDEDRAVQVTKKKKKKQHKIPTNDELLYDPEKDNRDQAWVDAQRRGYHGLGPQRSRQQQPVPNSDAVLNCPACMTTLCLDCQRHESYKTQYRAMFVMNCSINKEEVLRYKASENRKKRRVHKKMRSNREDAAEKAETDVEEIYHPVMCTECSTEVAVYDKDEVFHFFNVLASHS
inactive: ibrutinib -0.105 | [1] 0.025 | ralimetinib -0.1 | [2] -0.059 | [3] -0.035 | [4] 0.037 | [5] -0.037 | [6] -0.015 | [7] 0.052 | [8] -0.042 | vemurafenib 0.246 | [9] 0.038 | barasertib -0.048 | [10] 0.06 | volasertib 0.02 | [11] 0.009 | [12] -0.085 | [13] -0.092 | saracatinib 0.034 | sotrastaurin -0.008

FTL (UniProt P02792)
Chain of UniProt P02792 (P02792 whole entry, looked up): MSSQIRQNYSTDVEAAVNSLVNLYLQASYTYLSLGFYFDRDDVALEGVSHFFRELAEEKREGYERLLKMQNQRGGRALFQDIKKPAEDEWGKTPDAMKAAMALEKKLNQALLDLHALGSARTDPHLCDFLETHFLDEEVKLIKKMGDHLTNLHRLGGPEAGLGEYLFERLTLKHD
inactive: ibrutinib -0.026 | [1] -0.025 | ralimetinib -0.146 | [2] -0.257 | [3] 0.023 | [4] 0.027 | [5] 0.041 | [6] 0.023 | [7] 0.033 | [8] 0.053 | vemurafenib -0.063 | [9] 0.047 | barasertib -0.005 | [10] 0.03 | volasertib 0.06 | [11] -0.327 | [12] -0.041 | [13] 0.092 | saracatinib 0.058 | sotrastaurin 0.036

ENY2 (UniProt Q9NPA8)
Chain of UniProt Q9NPA8 (Q9NPA8 whole entry, looked up): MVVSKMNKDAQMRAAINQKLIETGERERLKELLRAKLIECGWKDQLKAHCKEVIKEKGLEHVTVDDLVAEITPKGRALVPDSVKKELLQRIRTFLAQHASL
active: [12] 0.886 | [13] -0.406
inactive: ibrutinib 0.161 | [1] 0.038 | ralimetinib -0.021 | [2] 0.057 | [3] 0 | [4] -0.069 | [5] 0.066 | [6] 0.075 | [7] -0.052 | [8] 0.035 | vemurafenib -0.057 | [9] 0.016 | barasertib 0.072 | [10] -0.036 | volasertib 0.033 | [11] 0.048 | saracatinib -0.003 | sotrastaurin -0.003

EEF1AKMT4 (UniProt P0DPD7)
Chain of UniProt P0DPD7 (P0DPD7 whole entry, looked up): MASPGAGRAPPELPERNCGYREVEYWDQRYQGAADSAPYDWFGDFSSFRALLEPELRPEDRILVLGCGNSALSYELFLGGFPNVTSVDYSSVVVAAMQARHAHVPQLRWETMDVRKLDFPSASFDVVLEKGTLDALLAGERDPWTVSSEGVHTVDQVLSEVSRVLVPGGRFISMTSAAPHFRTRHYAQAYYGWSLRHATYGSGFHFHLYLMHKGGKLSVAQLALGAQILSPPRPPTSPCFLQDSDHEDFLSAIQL
inactive: ibrutinib 0.023 | [1] -0.012 | ralimetinib -0.003 | [2] -0.053 | [3] 0.003 | [4] -0.006 | [5] -0.055 | [6] -0.029 | [7] -0.029 | [8] 0.069 | vemurafenib 0.135 | [9] 0.008 | barasertib 0.126 | [10] -0.025 | volasertib -0.072 | [11] -0.035 | [12] -0.129 | [13] 0.052 | saracatinib -0.033 | sotrastaurin -0.004
